Compounds with a hit are over-represented: about 3.7% of the library has one in this group of screens.
ClpP mod – qHTS Assay for Activators of ClpP; ATP-dependent Clp protease proteolytic subunit (Bacillus subtilis (strain 168)), P80244; purified B. subtilis ClpP, FRET peptide cleavage, 20 min; Potency, µM (doses to about 57.5 µM), for inactives: top-dose activity change, negative = active; hit rate 1.9% among 340,000; AID 651965, 2013; active = well fitted falling curve with a large enough effect; inconclusive = small, poorly fitted or top-dose-only effect; inactive = no such curve, though single readings can be large or run the other way; note: potency is the fitted concentration of half-maximal effect; the source files actives as falling curves though it sought activators and does not explain the sign; nearly all actives have a fitted effect of over 65% in size
Target sequence (P80244 whole entry, looked up): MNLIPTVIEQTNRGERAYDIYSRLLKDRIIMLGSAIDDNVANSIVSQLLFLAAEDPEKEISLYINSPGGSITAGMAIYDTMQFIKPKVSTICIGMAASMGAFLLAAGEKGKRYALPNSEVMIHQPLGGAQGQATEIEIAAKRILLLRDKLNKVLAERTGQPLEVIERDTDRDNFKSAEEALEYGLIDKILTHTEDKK
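ClpP 10 microg/mL final, pH 8 Tris/KCl buffer with BSA, glycerol, Tween-20; compound pinned in; FRET-FV substrate; RT 20 min; Ex320/Em430; ΔFRET vs ADEP 5.8 microM, DMSO, no enzyme.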
IL-2 act – qHTS of IL-2 Activators | IL-2 activation reporter assay, cell-based qHTS; stimulated with anti-CD3/CD4/CD28 beads; in transgenic mouse T cells | activation, % (series mostly up to about 46 µM) | hit rate 0.065% among 360,000 | AID 652025, 2013; in the data active = activation above about 50%; inconclusive = mostly about 30% to 49%; note: 0% is about no effect
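Readout is EGFP and DsRed signal by fluorescent plate cytometry after 18 h at 37 degrees C. Transgenic mouse T cells (750/well) received compound for 60 min before bead stimulation (anti-CD3, anti-CD4, anti-CD28); memory T cells served as non-tolerant control.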
Nrf2 inh – Nrf2 qHTS screen for inhibitors; A549 ARE-Fluc reporter, luciferase luminescence, 18-24 h; Potency, µM (doses to about 46 µM), for the others: top-dose activity change, negative = inhibition, hits mostly inhibitors; hit rate 2.1% among 360,000; AID 504444, 2011; note: potency is the fitted concentration of half-maximal effect; % is set by controls: 0 for no effect and ±100 for the full control effect; nearly all actives have a fitted effect of over 60% in size
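In this cell-based qHTS, ARE-driven firefly luciferase in A549 cells reports Nrf2 activity; the luminescent signal after BugLite lysis is the measured value, with a prior CellTiter-Fluor read for cell health.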
A549 viability – Nrf2 qHTS screen for inhibitors: counterscreen for cytotoxicity; A549 ARE-Fluc cells, CellTiter-Fluor viability, 18-24 h; Potency, µM (series often up to 46 µM), without a hit: at the top dose activity change, negative = cytotoxicity, usual class: inhibitors; hit rate 0.16% among 390,000; AID 504648, 2011; note: potency is the fitted concentration of half-maximal effect; % is set by controls: 0 for no effect and ±100 for the full control effect
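A549 ARE_Fluc cells in 5% FBS OPTI-MEM were exposed to compounds in concentration-response for 18-24 h at 37 deg C. Viability was read by CellTiter-Fluor fluorescence (Ex 405/Em 525) after 30 min, before the luciferase read.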
miR-21 act – qHTS Assay for Modulators of miRNAs and/orActivators of miR-21 | Potency, µM (highest dose often 38.3 µM), without a hit: top-dose activity change, positive = activation, actives largely listed as activators | AID 2288, 2010 | HeLa miR-21 FLuc reporter, luciferase, 48 h | 340,000 tested, under 10 active;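 note: % of control where 0% means no effect; miR-21 action dims this reporter so a rising signal means less miR-21 action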
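HeLa miR-21-FLuc reporter line, endogenous miR-21; 2000 cells/well in DMEM/10% FBS; compound titration up to ~40uM final, 48 h, 37 degree Celsius; luciferase detection reagent, 15 min lysis, CCD luminescence.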
Nrf2 ARE act – qHTS of Nrf2 Activators. AREc32 ARE-luciferase reporter (MCF7-derived line), luminescence, 24 h. Potency, µM (highest dose often 46.1 µM), inactives show top-dose activation, actives largely listed as activators. hit rate 0.31% among 410,000. AID 624171, 2012; note: potency is the fitted concentration of half-maximal effect; % of control where 0% means no effect; nearly all actives have a fitted effect of over 65% in size
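AREc32 cells carrying an ARE-driven firefly luciferase reporter were seeded at 1000 cells/well in OPTI-MEM with 5% FBS, then exposed to compound for 24 hr at 37 deg C. Luminescence was read with Steady-Glo after 30 min at RT.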
Starred values were filed as active, the others as inactive; u = inconclusive; x = no result shown; [ ] = dose if it differs, or a comment. Unless noted, calls come from the whole dose curve; as a rule, active = well fitted curve in the direction sought with a large enough effect; inconclusive = small, poorly fitted or top-dose-only effect, or another doubt; inactive = no such curve, though single readings can be large; an effect the other way counts as inactive or inconclusive.

SMILES | ClpP mod | IL-2 act | Nrf2 inh | A549 viability | miR-21 act | Nrf2 ARE act
Cc1cc(C)n(-c2ccc(C(=O)Nc3cccc(S(=O)(=O)N(C)C)c3)cc2)n1 | 2% | -3 | 18µM* | -15% | 25% | -1%
CC1CCN(Cc2c(C(=O)N/N=C/c3ccc(C(F)(F)F)cc3)nnn2-c2nonc2N)CC1 | x | 0 | 26µM* | u | -2% | 0%
Cn1c(/C=N/Nc2nc3ccccc3[nH]2)nc2ccccc21 | x | -2 | u | 1% | 11% | 8%
CCN(CC)C(=O)[C@H]1C[C@H](CC(=O)NCc2cccc(C(F)(F)F)c2)C(=O)N2CCc3c([nH]c4cc(-c5ccco5)ccc34)[C@]12C | 3% | -1 | 18µM* | u | x | -2%
Cc1ccc2oc(-c3ccccc3)nc2c1 | 14µM* | 0 | u | 0% | -65% | 28%
COc1c(C)cc(Br)cc1C(=O)Nc1ccccc1N1CCN(C(=O)c2ccccc2)CC1 | 18µM* | -3 | u | -9% | 0% | 0%
COCCNc1nc(Oc2ccc(CC(=O)OC)cc2)c2sc(-c3ccccc3)cc2n1 | u | -1 | x | x | x | 1%[9.22 µM]
O=C(c1cccc(S(=O)(=O)N2CCCC2)c1)N1CCCC(C(F)(F)F)C1 (centres undefined) | 28µM* | -5 | 6% | -11% | x | 0%
O=C(c1ccc(S(=O)(=O)N2CCCCCC2)cc1)N1CCC(CN2C(=O)c3cccc4cccc(c34)C2=O)CC1 | 28µM* | 1 | u | -9% | -7% | 0%
CN(C)c1ccc(/C=C/c2c[n+](C)cc3ccccc23)cc1 | -1% | x | x | x | x | x
COc1ccc(CCNc2nc(-c3ccc(O)cc3)cs2)cc1OC | 1% | 0 | 6% | 3% | 0% | 19%
CCc1ccc(N2C(=O)c3ccc4c5c(ccc(c35)C2=O)CC4)cc1 | 25µM* | -2 | -20% | -9% | -8% | 3%
O=C(c1ccc(N2CCCC2=O)cc1)N1CCN(c2ccc(Cl)cc2)CC1 | 3% | -5 | 18µM* | -9% | 8% | 0%
O=C(NNc1ncnc2c1cnn2-c1ccccc1)c1cccc(Cl)c1 | 0% | x | x | -17% | -6% | 1%
Nc1nc(SCc2ccc(Cl)cc2Cl)nc2nc3c(cc12)CCCC3 | u | 82* | 23µM* | -16% | -14% | 4%
CN(CC(=O)Nc1ccc(F)c(F)c1F)C(=O)/C=C/c1ccco1 | x | -1 | -7% | 1% | x | 13µM*
O=C(CCN1C(=O)/C(=C/c2ccccc2Cl)SC1=S)NNC(=O)c1cccnc1 | -1% | 0 | 4% | -4% | 1% | 9%
COCCNC(=O)c1ccc2c(c1)N(Cc1ccc(C(F)(F)F)cc1)C(=O)c1ccccc1S2 | 3% | x | u | -14% | 7% | 0%
COc1ccc(CCNc2ncnc3c2c(-c2ccccc2)cn3-c2cccc(Cl)c2)cc1OC | u | x | x | -12% | 23% | 8%
COc1cc(/C=C(\C#N)c2nc3ccccc3o2)ccc1O | x | 16 | -11% | 0% | -8% | u
O=C(Nc1ccc(N2CCCCC2)cc1)c1ccc([N+](=O)[O-])o1 | x | -4 | u | u | -48% | u
CC(C)C(c1nnnn1C1CCCCC1)N1CCc2ccccc2C1 (centres undefined) | 0% | 1 | 2% | -5% | 5% | 0%
CCOC(=O)c1cnn(-c2nc(-c3ccccc3)cs2)c1C(F)(F)F | 32µM* | -1 | x | 10% | -21% | 0%
CSc1ccc(CCNC(=O)c2ccc3c(c2)c(C)c(C)n3Cc2ccc(F)cc2)cc1 | u | x | 8% | 2% | -4% | -1%
CCOC(=O)c1ccc(S(=O)(=O)N2CCN(C(=O)c3nn(C)c(=O)c4ccccc34)CC2)cc1 | -3% | 0 | 10% | 6% | 3% | 0%

Screening data (PubChem)
